40 compounds from PubChem BioAssay (Tox21) can be followed below.

Several values for one entry are separate records, joined by “and”; a condition that tells them apart may be missing. Equal values may be shown once. Records with an inconclusive call do not appear. Unmarked numbers belong to inactive results. Activity calls are given as the source filed them. The call rests on the fitted dose curve; in most records, active means well fitted cell-killing curve with a large enough effect in the repeat runs; inconclusive means weak or mixed curves, or effect the other way; inactive means flat fitted curve, though single readings scatter.
On the % scale 0 is the no-effect control and ±100 the full control effect; potency means the concentration at half of the fitted maximal effect.

A short description of the assay: qHTS RealTime-Glo MT Cell Viability Assay in HEK293 cells - 40 hour (AID 1224874). Further: nearly all actives have a fitted effect of over 50% in size. The note with it: RealTime-Glo luminescence; max response: hits give low values. An excerpt:
U.S. Tox21 Program National Center for Advancing Translational Sciences [NCATS] NIH Chemical Genomics Center [NCGC] U.S. Environmental Protection Agency [EPA] National Institutes of Environmental Health Sciences [NIEHS] National Toxicology Program [NTP] U.S. Food and Drug Administration [FDA] Tox21 Assay Overview: Measure of cell viability is critical in the cell-base assay. Analysis of cell viability is necessary for the characterization of cell responses to cytotoxic drugs and environmental stress. A RealTime-Glo MT Cell Viability Assay to monitor cell viability in real time of continues cell culture during 40 hours of compound treatment was used to screen Tox21 10K library compounds in Hek293 cells. The RealTime-Glo MT Cell Viability Assay is a nonlytic, homogeneous, bioluminescent method to measure cell viability in real time using a simple, plate-based method. The assay involves adding NanoLuc luciferase and a cell-permeant prosubstrate to cells in culture. Viable cells reduce the proprietary prosubstrate to generate a substrate for NanoLuc luciferase. This substrate diffuses from cells into the surrounding culture medium, where it is rapidly used by the NanoLuc Enzyme to produce a luminescent signal. The signal correlates with the number of viable cells, making the assay well suited for cytotoxicity studies.
Tox21 Assay Protocol Summary: The mixture of Hek293 cell suspension and reagents were dispensed at 600cells/6 ul/well in 1536-well tissue culture treated black solid bottom plates using a Multidrop dispenser. After the assay plates were incubated at a 37 C/5% CO2 incubator for 5 hours, 23 nL of compounds dissolved in DMSO, positive and negative controls was transferred to the assay plate by a pintool work station. The plates were incubated at 37 C for 40 hours. The luminescence intensity were measured at 0h, 8h, 16h, 24h, 32h and 40h time points using ViewLux plate reader during compound treatment.
(In qHTS, concentration-response curves come from the screen itself.)
On to `N=C1N=C(N)c2cc3ccccc3cc21`, for which the Potency was 32.1 µM (active).

In the case of `O=CC=C(c1ccccc1)c1ccccc1`, the Potency is 17.5 µM (active).

`O=C(O)c1c(Cl)cccc1Cl`: the max response is 1.14%.

On to `Cc1cc2c(cc1C(F)(F)F)N(C(=O)Nc1ccc(Oc3cccnc3C)nc1)CC2`, for which the Potency was 5.58 µM (active).

`CC(=O)SC[C@@H](Cc1ccccc1)C(=O)NCC(=O)OCc1ccccc1`: the max response was 0.0146%.

For the compound `C=CC(=O)OCC(CO)(COC(=O)C=C)COC(=O)C=C`, the Potency is 3.48 µM (active).

As for `CN(C)c1ccc(SC#N)cc1`, the max response was 0.13%.

As for `CC(C)(C)C1CCC(CC2=C(O)c3ccccc3C(=O)C2=O)CC1` (stereo not given), the max response was -30%.

`Clc1ccc(C(Cn2ccnc2)OCc2ccc(Sc3ccccc3)cc2)c(Cl)c1` (stereo not given): the max response is -2.43%.

As for `CC(C)(C)CC(C)(C)c1ccc(OCCOCC[N+](C)(C)Cc2ccccc2)cc1`, the Potency was 9.76 µM (active) and 8.49 µM (active).

`CNCc1cc(F)ccc1Oc1ccc(Cl)c(Cl)c1`: the Potency is 43.6 µM (active).

For `O=C1CCCc2c1cc1ccc3cccc4ccc2c1c34`, the Potency is 9.89 µM (active).

Turning to `Nc1c2ccccc2nc2ccccc12`, the Potency is 4.83 µM (active) and 2.39 µM (active).

In the case of `O=C1C=CC(=O)N1`, the Potency is 11.3 µM (active).

On to `CCCCCOC(=O)CCCC`, for which the max response was -0.909%.

For the compound `CCC(Cl)C(Cl)C(Cl)CC(Cl)C(Cl)C(C)Cl` (stereo not given), the max response is -19.8%.

`CC[C@@]1(O)C(=O)OCc2c1cc1n(c2=O)Cc2c-1nc1ccccc1c2/C=N/OC(C)(C)C`: the Potency was 0.0239 µM (active).

In the case of `CCN(CC)CCNC(=O)c1c(C)[nH]c(/C=C2\C(=O)Nc3ccc(F)cc32)c1C`, the Potency is 8.49 µM (active).

For `CCCN(CCC)c1c([N+](=O)[O-])cc(C(F)(F)F)c(N)c1[N+](=O)[O-]`, the Potency is 19.4 µM (active).

On to `Cc1oc(-c2ccccc2)nc1CCC(=O)c1ccc(CC2SC(=O)NC2=O)cc1` (stereo not given), for which the max response was -22.3%.

Regarding `O=[N+]([O-])c1cc([N+](=O)[O-])c2ccc(S(=O)(=O)O)cc2c1O`, the max response is -17.1%.

As to `Cc1ccc(O)c2ncccc12`, the max response is -18.6%.

With `Oc1ccc2cc(SSc3ccc4cc(O)ccc4c3)ccc2c1`, the Potency is 55 µM (active).

Consider `NC(=O)CC[C@@H]1NC(=O)[C@H](Cc2ccccc2)NC(=O)[C@H](Cc2ccc(O)cc2)NC(=O)CCSSC[C@@H](C(=O)N2CCC[C@H]2C(=O)N[C@@H](CCCN=C(N)N)C(=O)NCC(N)=O)NC(=O)[C@H](CC(N)=O)NC1=O`, for which the max response was 0.946%.

Turning to `O=C(O)c1cc(O)c2c(c1)C(=O)c1cccc(O)c1C2=O`, the max response is -10.8%.

Consider `Oc1cccc2cc3cccc(O)c3c(O)c12`, for which the max response was 0.771%.

Take `Cc1cc(O)c2ccccc2c1O`: the Potency was 8.49 µM (active).

Turning to `Clc1ccccc1C(c1ccccc1)(c1ccccc1)n1ccnc1`, the Potency is 19.5 µM (active) and 6.74 µM (active).

For the compound `O=C(c1ccc(F)cc1)C1CCN(CCn2c(=O)[nH]c3ccccc3c2=O)CC1`, the Potency was 9.52 µM (active).

On to `ON=C1CCCC1`, for which the Potency is 22.6 µM (active).

`CCCCN1CCCC[C@H]1C(=O)Nc1c(C)cccc1C`: the max response was -2.09%.

With `C1CCCC1`, the max response is -2.57%.

`NNC(=O)c1cccc(C(=O)NN)c1`: the max response is -2.8%.

With `NNc1nc(-c2ccc([N+](=O)[O-])cc2)cs1`, the Potency is 24.5 µM (active).

`OCCCCCCCCCCCCBr`: the Potency is 11.1 µM (active).

`CC1=NC(C)OC1C` (stereo not given): the max response is 0.967%.

Turning to `[Cl][Bi]([Cl])([c]1ccccc1)([c]1ccccc1)[c]1ccccc1`, the Potency was 1.94 µM (active).

In the case of `CSc1ccc(/C=C2/C(C)=C(CC(=O)O)c3cc(F)ccc32)cc1`, the max response is 9.83%.

For `CC[C@H]1O[C@]2(CC[C@@H]1C)C[C@@H]1C[C@@H](C/C=C(\C)C[C@@H](C)/C=C/C=C3\CO[C@@H]4[C@H](O)C(C)=C[C@@H](C(=O)O1)[C@]34O)O2`, the Potency was 24.3 µM (active).

On to `CCCCCCCCNC(C)C(O)c1ccc(SC(C)C)cc1` (stereo not given), for which the Potency is 8.49 µM (active).
